Laboratory results published in PubChem BioAssay (NCATS).
Unmarked numbers belong to inactive results. Calls come from the whole dose curve; as a rule, active = well fitted activation curve with a large enough effect; inconclusive = small, poorly fitted or top-dose-only effect; inactive = flat fitted curve, though single readings scatter.

Assay: Cellular Toxicity (caspase-3) Mesangial (AID 660);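 note: combined caspase 3 and 7 activity read by Caspase-Glo luminescence; cells exposed to compound for 16 h before the caspase read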
Conditions: mesangial cells, normalized: DMSO 0%, 100 µM tamoxifen 100%; at 91.7 µM (top of the series)
Source text: NIH Chemical Genomics Center [NCGC]
NIH Molecular Libraries Screening Centers Network [MLSCN]
National Institutes of Environmental Health Sciences [NIEHS]
National Toxicology Program [NTP]
We have developed a 1536-well cell-based assay for quantitative high throughput screening (qHTS) against a number of cell lines to determine in vitro caspase 3/7 of small molecules. This particular assay uses the mesangial cell line which is derived from normal human renal glomeruli.
NCGC Assay Protocol Summary:
The Caspase-Glo 3/7 assay (Promega) is a homogeneous method to measure caspase-3 and caspase-7 activities in cultured cells. The quantitation of caspase 3/7 activity is based on the cleavage of a peptide-aminoluciferin substrate. After caspase cleaves the substrate the free aminoluciferin is liberated and serves as the substrate of luciferase, which generates the light. The luminescent signal is proportional to amount of caspase 3/7 activity present.
Using the Caspase-Glo 3/7 assay, the amount of caspase 3/7 activity was measured in the mesangial cell line with complete culture medium following compound treatment for 16 hours. The assay was performed in opaque white 1536-well plates. In the screen, tamoxifen and doxorubicin were used as positive controls. Library compounds were measured for their ability to cause the activation of caspase 3/7 in the cell line, as reflected by an increase in luminescence signal, in a concentration-dependent manner. Data were normalized to the controls for basal activity (DMSO only) and 100% stimulation (100 uM tamoxifen). AC50 values were determined from concentration-response data modeled with the standard Hill equation.
qHTS protocol for caspase 3/7 assay in mesangial cell line
[Step] [Parameter] [Value] [Description]
1. Reagent; 5 uL; 1000 mesangial cells/well
2. Time; 5 hr; 37 °C incubation
4. Controls; 23 nL; Tamoxifen 0.23 uM to 100 uM & doxorubicin 7.0 pM to 100 uM
5. Time; 16 hr; 37 °C incubation
6. Reagent; 5 uL; Caspase-Glo 3/7 reagent
7. Time; 20 min; Room Temperature
8. Detection; Luminescence; Viewlux plate reader
Keywords: caspase 3/7, apoptosis, mesangial cell line, luminescence, NTPHTS, NTPHTS_NCGC, NIEHS, EPA, DSSTox, MLSMR, MLSCN, NIH Roadmap, qHTS, NCGC

SMILES | caspase-3 activation [%]
CC(=O)CC(C)C | 0.196
CC(=O)C1(C)CC2=C(CCCC2(C)C)CC1C (stereo not given) | 1.57
CC(C)(C)OC=O | 1.35
CCCCCCCCC/C=C/CC1CC(=O)OC1=O (stereo not given) | 0.816
O=Cc1c(Cl)cccc1Cl | -0.583
Cc1ccc(Cl)cc1N | -0.617
CC(=O)c1ccccn1 | 0.864
CC(=O)c1nccs1 | 0.103
COc1cccc2sc(N)nc12 | 1.13
O=[N+]([O-])c1c(Cl)cc(Cl)cc1Cl | -0.0612
CCC(O)C(C)(C)C (stereo not given) | 0.94
C=C(C)C(=O)OC | 0.161
NC=O | -0.458
CNC(=O)N(c1ccccc1)c1ccccc1 | 0.477
Cc1nc2ccc(Cl)cc2[nH]1 | -0.773
Cc1ccccc1Br | -0.877
CC(C)CCOC(=O)/C=C/c1ccccc1 | 0.297
C=C(C)C1CC=C(C)C(OC(C)=O)C1 (stereo not given) | -0.114
CN(C)c1cccc(O)c1 | 1.93
Cc1ccc2oc(=O)ccc2c1 | -0.888

SMILES | caspase-3 activation [%]
O=C(O)c1cc(Cl)cc(Cl)c1 | -0.386
C1CCCC1 | -0.162
C=CC(=O)NC(C)C | 1.12
N#CC1(O)CCCCC1 | 0.158
CCCCC(=O)N(C)C | 0.37
O=Cc1ccc(CO)o1 | -0.0811
O=C(O)c1cccc(Cl)c1Cl | 0.259
FC(F)(F)c1ccccc1Cl | 1.05
Cc1ccc2nc(-c3ccc(N)cc3)sc2c1S(=O)(=O)O | -3.9
Cc1ccccc1C(=O)O | -0.934
Cc1ccc(C)c(N)c1 | 1.89
CCCCCCC=O | -0.687
COc1ccc(N=[N+]([O-])c2ccc(OC)cc2)cc1 | -3.45
O=Cc1cccc(Br)c1 | 1.82
c1ccc2[nH]cnc2c1 | 0.6
CCCCCCCCCCCCOCC1CO1 (stereo not given) | 1.85
O=C(O)c1ccccc1C(=O)O | 1.74
CC(C)Nc1ccccc1 | 1.26
O=[N+]([O-])c1ccccc1CCO | -1.29
Cc1ccc(Cl)cc1 | 0.555
